An excerpt weighted towards active compounds, which were near 21% of everything screened.
SARS PLpro yeast: qHTS of Yeast-based Assay for SARS-CoV PLP | Potency, µM (highest dose often 32.9 µM), inactives show top-dose activity, positive = growth rescue, actives largely listed as activators | S. cerevisiae expressing SARS-CoV PLpro, growth rescue | 330,000 tested, 0.19% active; further: potency means the concentration at half of the fitted maximal effect; 0% is about no effect; nearly all actives have a fitted effect of over 55% in size
Shiga inhibitor: A qHTS for Small Molecule Inhibitors of Shiga Toxin. AID 2315, 2010. inhibition, % at 38.7 µM. Vero cells, Shiga toxin protein synthesis inhibition reporter. 290,000 tested, 9.2% active; in the data active means inhibition mostly above about 28%, no sharp cut-off; inactive means mostly below about 43%; further: 0% is about no effect
Pf growth 96h: Primary qHTS for delayed death inhibitors of the malarial parasite plastid, 96 hour incubation. P. falciparum luciferase reporter growth, 96 h. Potency, µM (doses to about 28.7 µM), for inactives: at the highest dose activity change, negative = inhibition, hits mostly inhibitors. 320,000 tested, 6.9% active. AID 504834, 2011; active means well fitted inhibition curve with a large enough effect; inconclusive means small, poorly fitted or top-dose-only effect, or another doubt; inactive means no such curve, though single readings can be large or run the other way; further: potency means the concentration at half of the fitted maximal effect; on the % scale 0 is the no-effect control and ±100 the full control effect
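Erythrocytes infected with luciferase-expressing P. falciparum were dispensed at 2% hematocrit and 0.05% parasitemia (final), then incubated with compounds 96 hours at 37 C in 5% CO2. Luminescence after detection reagent addition reported growth.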
Cycloheximide cs: Cycloheximide Counterscreen for Small Molecule Inhibitors of Shiga Toxin. cell reporter, cycloheximide protein synthesis inhibition counterscreen. max response, %. 300,000 tested, 12% active. AID 2314, 2010; in the data active means max response mostly above about 13%, no sharp cut-off; inactive means mostly below about 14%; further: read at 38.3 µM for the half of the compounds with a filed dose; 0% is about no effect
NS1 function inh: qHTS Assay for Inhibitors of Influenza NS1 Protein Function | 270,000 tested, 0.4% active | Potency, µM (top dose mostly 46.1 µM), for inactives: at the top dose activity, positive = more growth; further: potency means the concentration at half of the fitted maximal effect; actives are rising curves; nearly all actives have a fitted effect of over 50% in size
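A cell-based growth assay was used: compounds that relieve NS1-induced slow growth of budding yeast raise OD600. Assay medium was yeast nitrogen base with ammonium sulphate and -URA supplement, pH 6.0, with 2% galactose.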
Pf growth 48h: Primary qHTS for delayed death inhibitors of the malarial parasite plastid, 48 hour incubation; P. falciparum luciferase growth in erythrocytes, 48 h; Potency, µM (titrated, usually from 28.7 µM), for inactives: at the highest dose activity change, negative = inhibition, most hits filed as inhibitors; 310,000 tested, 5.9% active; active means well fitted inhibition curve with a large enough effect; inconclusive means small, poorly fitted or top-dose-only effect, or another doubt; inactive means no such curve, though single readings can be large or run the other way; further: potency means the concentration at half of the fitted maximal effect; on the % scale 0 is the no-effect control and ±100 the full control effect
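Compounds are pin-transferred into medium, infected erythrocytes (2% hematocrit, 0.1% parasitemia final) are added, and plates sit one parasite generation at 37 C in 5% CO2. Detection reagent is then added and luminescence measured.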
* = called active by the depositor; i = inactive; ? = inconclusive; . = no result shown; ! = a repeat was not active; [ ] = another dose, or the depositor's remark. Unless noted, the call rests on the fitted dose curve.

SMILES | SARS PLpro yeast | Shiga inhibitor | Pf growth 96h | Cycloheximide cs | NS1 function inh | Pf growth 48h
C[C@@H]1C(=O)N(S(=O)(=O)c2ccccc2[N+](=O)[O-])[C@H]1c1ccc(-c2ccccc2)cc1 | . | -7 | . | -1 | . | .
Cc1cc(OCc2nc3ccccc3s2)ccc1N | -1% | 112* | 415% | 59* | 7% | 256%
COc1ccc(NC(=O)COC(=O)CCSc2ccccc2)cc1 | -1% | . | . | . | . | .
O=c1cc(O)c2c(=O)n(-c3ccccc3)c3c(c2o1)CCCCCC3 | ? | -11 | -32% | -6 | -5% | -4%
Cc1ccccc1N(CC(=O)Nc1ccc(F)cc1)S(C)(=O)=O | 3% | -5 | . | -1 | 0% | 9%
Cc1cccc(/C=C2/S/C(=N/N=C3\CC4CCC3(C)C4(C)C)NC2=O)c1 (stereo not given) | -22% | -4 | 8.3µM* | -2 | 16% | ?
O=C(NC(c1ccccc1)c1c(O)ccc2ccccc12)c1ccccc1Cl (stereo not given) | -11% | -5 | ? | -5 | -15% | ?
COc1cccc(C(=O)Nc2ccc(C(=O)c3ccncc3)cc2)c1 | -5% | 4 | 41% | 17* | -4% | 0%
O=C(c1ccccc1)c1cnc(Nc2ccccc2Cl)s1 | -11% | 89* | 340% | 42* | -66% | 272%
CCOC(=O)Cn1c(S(=O)(=O)Cc2ccc(F)cc2)nc(-c2ccccc2)c1-c1ccccc1 | 1% | -3 | 9.3µM* | 3 | 6% | 13µM*
COc1ccc(-n2nc(C(=O)NCC(=O)NCc3ccc(F)cc3)c3ccccc3c2=O)cc1OC | 1% | 4 | -35% | -2 | 4% | 20%
COc1cc(NC(=O)C/C(C)=N/NC(=O)c2cccc(O)c2)c(OC)cc1Cl | -3% | 129* | 14% | 30* | 12% | 14%
Cc1cc(C)cc(-n2c(=O)c3ccccc3n(CC(=O)NCC3CCCO3)c2=O)c1 (stereo not given) | -1% | -10 | 0% | -3 | 7% | 36%
COc1ccc(CCNC(=O)CNCC2CCCCC2)cc1OC | 0% | 22 | -28% | -1 | 0% | ?
O=C(O)CCCNS(=O)(=O)/C=C/c1ccccc1 | 4% | -11 | ? | -2 | . | 0%
COc1ccc(C(c2oc(CO)cc(=O)c2O)c2oc(CO)cc(=O)c2O)cc1OC | 7.9µM* | -1 | -58% | -6 | . | 10%
Cc1csc(SCC(=O)NC(=O)c2ccccc2)n1 | -1% | . | 17% | . | . | -17%
Nc1ccc(NC(=O)Nc2ccc(N)cc2)cc1 | 0% | 29* | 81% | 17* | 7% | 32%
O=C(Nc1ccc(N2CCCCCC2)cc1)c1ccccc1Cl | -3% | 53* | ? | 34* | -3% | 52%
Cc1ccc(C2=NNC(c3ccc(Cl)cc3)=Nc3ccccc32)o1 | -1% | 16 | 10µM* | 7 | ? | 10µM*
Nc1c(-c2n[nH]c(=S)n2-c2ccc(Cl)cc2Cl)cnn1-c1ccccc1 | -4% | -18 | 0% | 1 | 0% | 8%
COc1ccccc1NC(=O)C(C)OC(=O)CCCc1c[nH]c2ccccc12 (stereo not given) | 0% | . | 0% | . | . | -18%
CC(Sc1ccccc1)C(=O)N1CCN(S(=O)(=O)c2ccccc2F)CC1 (stereo not given) | -2% | -4 | -15% | 6 | 5% | 1%
COc1ccc([C@@H]2[C@@H]3C(=O)N(C(C)(C)C)C(=O)[C@@H]3[C@]3(CC(C)C)C(=O)N(c4ccccc4)C(=O)N23)cc1 | -5% | 26 | ? | 16* | -9% | ?
CN(C)CCCNCC(=O)c1c(-c2ccccc2)n(C)c2ccccc12 | -6% | 4 | ? | 2 | -3% | .
SMILES | SARS PLpro yeast | Shiga inhibitor | Pf growth 96h | Cycloheximide cs | NS1 function inh | Pf growth 48h
CCN(CC)c1cc(Oc2ccccc2)ncn1 | -5% | 73* | . | 19* | -3% | 27%
COc1ccc(-c2n[nH]c(=S)n2-c2ccccc2C)cc1 | -1% | 1 | -17% | -1 | -44% | -5%
COc1ccc(C(=O)Nc2ccc(/C(C)=N/NC(=O)c3ccccc3O)cc2)cc1OC | 0% | 44* | 0% | 37* | 2% | 25%
COc1ccc(NC(=S)NCc2ccc(Cl)cc2)c(OC)c1 | -2% | . | ? | 15* | ? | ?
Cn1c(C(=O)NCC2CCCO2)cc2c(=O)[nH]c3ccccc3c21 (stereo not given) | 14% | 9 | ? | 5 | -7% | 4%
Cc1nc2ncnn2c(C)c1CCC(=O)NCc1ccccc1 | -1% | -3 | 6% | -3 | 11% | 3%
COc1cccc(C(=O)O[C@H]2[C@H](C)NS(=O)(=O)[C@H]3C[C@@H]4C=C[C@]23O4)c1 | 3% | . | 30% | . | . | 8%
Cc1nnc(SCC(=O)Nc2nsc(-c3ccccc3)n2)s1 | -6% | 30 | 7.4µM* | 15* | 3% | 26%
CC(=O)N1CCC(C(=O)N2CCN(S(=O)(=O)c3cccs3)CC2)CC1 | -6% | -6 | 23% | -1 | 2% | 17%
O=C(NC1CCCCC1)c1ccc2c(c1)OCO2 | 1% | 84* | 2% | 26* | 2% | 156%
COc1ccc(NC(=S)N2CCN(c3ccccn3)CC2)cc1OC | 3% | -1 | 7.4µM* | 4 | -5% | -14%
COc1cc(/C=N/O)ccc1OCc1ccc(C(=O)O)cc1 | -8% | 21 | 383% | 54* | 0%[9.22 µM] | 256%
COc1ccc(-c2[nH]ncc2CN2CCCC(C(=O)c3ccc(OC)cc3OC)C2)cc1 (stereo not given) | 0% | -13 | 0.83µM* | -3 | 0% | 13µM*
Cc1nc(N2CCN(c3ccccn3)CC2)c2c(C)c(C(=O)Nc3c(F)cc(F)cc3Br)sc2n1 | -16% | 37 | 28% | -3 | -37% | 12µM*
Cc1ccc(NC(=O)CN2CCc3ccccc3C2)cc1S(=O)(=O)N(C)C | -1% | -11 | -10% | -2 | -3% | -8%
COCC(=O)Nc1ccc(N2CCOCC2)c(S(=O)(=O)Nc2ccccc2OC)c1 | 3% | . | . | . | . | .
O=C(Nc1ccccc1C(=O)Nc1ccncc1)c1ccccc1 | 2% | -1 | ? | -3 | -12% | ?
CC(C)C(=O)Nc1ccc(NC(=O)c2ccc3c(c2)OCO3)cc1 | -1% | -2 | 39% | -3 | 5% | 31%
COc1ccccc1C(=O)NCCC(=O)Nc1ncccc1O | -12% | -3 | 0% | 10 | 8% | 30%
CCN(CC)CCOC(=O)c1ccc(NC(=O)CCCN2C(=O)/C(=C\c3cccs3)SC2=S)cc1 | 1% | -11 | 4.1µM* | 10 | ? | 2.3µM*
CCN(CC)c1ccc2c(c1)C(=O)N(C)C2=O | -5% | 72* | 37% | 33* | -19% | 50%
O=C(O)c1ccc(N(Cc2ccccc2)S(=O)(=O)c2ccccc2)cc1 | 1% | 3 | 9.3µM*! | -5 | 4% | -4%
O=C(Nc1ccccc1C(=O)NC(Cc1ccccc1)C(=O)NC1CCCCCC1)c1ccccc1 (stereo not given) | 0% | -1 | ? | -2 | -1% | ?
CC(C)(CO)NC(=O)CCCOc1ccc(Cl)cc1Cl | 3% | 54* | 77% | 50* | -2% | 84%
